# PubChem BioAssay AID590 (National Center for Advancing Translational Sciences (NCATS), 2007)
# Among all 59,000 compounds or so, about 6,500 (11%) were called active. Not shown: some 15% with an inconclusive outcome. No stated cut-off is given here; in the data, active means max dye-equivalent concentration above about 10 nM; inconclusive means mostly about 1.1 nM to 9.6 nM; inactive means weaker than that. Only a selection was taken, and actives are over-represented in it overall.
# Experiment: qHTS Assay for Spectroscopic Profiling in A350 Spectral Region
# Details: Compound autofluorescence, 340/450 nm, Alexa 350 dye-equivalents; hits give high values
row,Structure (SMILES),max dye-equivalent concentration
1,COc1ccc(OCC(=O)N2CCN(C(=O)c3cccs3)CC2)cc1,inactive
2,Cn1c(-c2ccc(F)cc2)cnc1SCC(=O)NCc1ccco1,inactive
3,COc1cc([C@H]2c3cc4c(cc3[C@@H](O[C@@H]3O[C@H]5CO[C@@H](C)O[C@]5(O)C[C@H]3O)[C@@H]3COC(=O)[C@H]23)OCO4)cc(OC)c1O,inactive
4,COc1ccc(NC(=O)N2CC3(CCN(C(C)=O)CC3)C2)cc1,inactive
5,Cc1cc(C(=O)Nc2c(C)n(C)n(-c3ccccc3)c2=O)cs1,inactive
6,CCOC(=O)CSc1nncc2ccc(OC)c(OC)c12,inactive
7,CCOC(=O)N1CCN(CC(=O)c2ccc3c(c2)CCN3)CC1,17 nM (active)
8,CC(C)C(=O)N1c2ccccc2NC2=C(C(=O)CCC2)C1c1ccc(N(C)C)cc1 (stereo not given),inactive
9,Cc1oc2nc(SCC(=O)NCc3cccnc3)nc(N)c2c1C,inactive
10,O=C1c2oc3ccc(Br)cc3c(=O)c2C(c2cccc(F)c2)N1CCO (stereo not given),inactive
11,COc1cccc(N2CC(C(=O)Nc3c(C)cccc3C)CC2=O)c1 (stereo not given),19 nM (active)
12,CCNCc1cc2cc(C)ccc2[nH]c1=O,53 nM (active)
13,Cc1ccc(-c2nc(COC(=O)c3c(C)noc3C)cs2)cc1,inactive
14,O=C(O)CN1C(=O)CC(Cc2ccccc2)C1=O (stereo not given),inactive
15,COc1ccc(S(=O)(=O)N2CCOCC2)cc1C(=O)Nc1nc2ccccc2s1,26 nM (active)
16,CCCn1c(SCC(N)=O)nnc1C(C)C,inactive
17,N=C(CC(=O)Nc1ccccn1)c1ccccc1,inactive
18,Cc1cc(C)c2[nH]c(=O)c(C(c3nnnn3Cc3ccc4c(c3)OCO4)N3CCCC3)cc2c1 (stereo not given),inactive
19,CCCOc1ccc(NC(=O)C2CCCNC2=O)cc1 (stereo not given),inactive
20,CCc1nc2oc3ccccc3c(=O)c2c(=O)n1Cc1ccc(OC)cc1,inactive
21,COc1ccc(N(C(=O)c2cccnc2)S(=O)(=O)c2ccc3c(c2)n(C)c(=O)n3C)cc1,inactive
22,CC(=O)C1=C(O)C(=O)N(c2ccc(S(N)(=O)=O)cc2)C1c1ccccc1F (stereo not given),23 nM (active)
23,O=C(CN(Cc1ccccc1)C(=O)c1ccc2c(c1)OCCO2)NCc1ccc2c(c1)OCO2,inactive
24,Cc1cccn2c(=O)c3cc(C(=O)N4COCC4(C)C)n(C)c3nc12,900 nM (active)
25,CCC(C)NC(=O)C1CCC(=O)N1Cc1ccc(C)cc1 (stereo not given),inactive
26,Cc1c(NC(=O)C(C)OC(=O)c2cc3c4ccccc4n(C)c3s2)c(=O)n(-c2ccccc2)n1C (stereo not given),170 nM (active)
27,O=C(COc1ccccc1F)NC1CC1,inactive

row,Structure (SMILES),max dye-equivalent concentration
1,Cn1c(NC(=O)c2ccco2)c(-c2ccccc2Cl)c(=O)c2ccccc21,inactive
2,CCCn1c(=O)c2[nH]c(C3CCCC3)nc2n(CCC)c1=O,inactive
3,Fc1ccccc1OCCCCn1cncn1,inactive
4,Cc1ccc(-c2noc(CSc3nnc(-c4ccccc4)n3C)n2)cc1,inactive
5,Cc1cc(-n2nc(C)cc2C)n2ncc(-c3ccccc3)c2n1,inactive
6,Clc1ccc(Nc2nc(-c3cccs3)cs2)nc1,inactive
7,CCOC(=O)c1c(C)oc2ccc(OCC(=O)N(CC)CC)cc12,inactive
8,c1ccc2c(Nc3ccncc3)nc(-c3ccoc3)nc2c1,inactive
9,CC(C)(C)n1nnc(CCc2nnn(C(C)(C)C)n2)n1,inactive
10,COc1cc(-c2nn3c(-c4cccc(C)c4)nnc3s2)cc(OC)c1OC,2600 nM (active)
11,CN(CCC#N)c1ncnc2scc(-c3ccccc3)c12,inactive
12,Cn1c(/C(C#N)=C2/CCCCCN2)nc2ccccc21,23 nM (active)
13,O=C(O)C1CCN(c2ncnc3ccc(-c4ccccc4C(F)(F)F)cc23)CC1,inactive
14,Clc1ccccc1-c1cc(NCCN2CCOCC2)ncn1,inactive
15,COC(=O)c1ccccc1NC(=O)c1cncc(Br)c1,inactive
16,O=C1Nc2ccccc2C12Nc1ccccc1S2 (stereo not given),inactive
17,O=C(c1ccccc1-c1ccccc1)N1CCOCC1,inactive
18,Cn1c(=O)c2c(ncn2CC(=O)N2CCN(c3ccccc3)CC2)n(C)c1=O,inactive
19,O=C(O)c1ccc(-n2cccc2)cc1O,inactive
20,O=C(Cn1ccc(=O)[nH]c1=O)Nc1ccc(C(=O)O)c(O)c1,inactive
21,Oc1cc2c(cc1O)CN(C(=S)NCCc1ccc(Cl)cc1)CCC2,inactive
22,COc1ccc2[nH]cc(CCNc3ncnc4ccc(-c5ccc(C(=O)N(C)C)cc5)cc34)c2c1,inactive
23,CN(C(=O)C1CCOC1)c1nnc(-c2cccnc2)s1 (stereo not given),inactive
24,O=C(CSc1nnc(Cc2ccccc2)n1-c1ccccc1)N1CCOCC1,inactive
25,CC(=O)C1C(c2cccc(Oc3ccccc3)c2)NC(=O)NC1(O)C(F)(F)F (stereo not given),inactive
26,C=CCNc1nnc(C)c2ccccc12,inactive
27,O=C(CCCn1c(=O)oc2ccccc21)Nc1cccnc1,inactive

row,Structure (SMILES),max dye-equivalent concentration
1,CCOC(=O)c1c(C)[nH]c(C(=O)NCc2ccccc2OC)c1C,inactive
2,C=CCNC(=O)C12CC3CC(C1)CC(C(=O)NCC=C)(C3)C2,inactive
3,CCn1c2c(c3ccc(OC)cc31)CCCC2=O,11 nM (active)
4,O=C(NCc1ccccn1)Nc1ccc(F)cc1,inactive
5,CCN(CC)C(=O)c1sc(NC(=O)c2ccco2)c(C#N)c1C,inactive
6,COC(=O)COc1ccc(S(=O)(=O)Nc2ccc(NC(C)=O)cc2)cc1,inactive
7,COc1cc(C(=O)Nc2nccs2)cc(OC)c1OC,inactive
8,CCC(=O)Nc1sc(C(=O)N2CCCCC2)c(C)c1C#N,inactive
9,N#Cc1c2c(c(N3CCN(CCO)CC3)n3c1nc1ccccc13)CCCC2,23 nM (active)
10,COc1ccc(N2CCN(C(=O)CSc3ncnc4c3cnn4-c3ccc(OC)cc3)CC2)cc1,inactive
11,CC1CCCC(NC(=O)CSc2nccn2C)C1C (stereo not given),inactive
12,Cn1c(=O)[nH]c(=O)c2c1nc(N1CCCCCC1)n2CC(=O)c1ccccc1,inactive
13,O=C(Nc1cccc(OCC(=O)N2CCOCC2)c1)C1CCCCC1,inactive
14,Cc1c(-c2nn(C)c(=O)c3ccccc23)oc2ccc(F)cc2c1=O,inactive
15,O=C(NCC12CC3CC(C1)CC(CNC(=O)N1CCCC1)(C3)C2)N1CCCC1,inactive
16,CC(NC(=O)CSc1nc2c(cc1C#N)CN(C)CC2)c1ccccc1 (stereo not given),26 nM (active)
17,CC(NCCO)C(=O)C12CC3CC(CC(C3)C1)C2 (stereo not given),43 nM (active)
18,CCOCCN(C=O)c1cccc(OC)c1,inactive
19,CCC(c1nnnn1Cc1ccco1)N(CCc1ccccc1)Cc1cc2ccc(OC)cc2[nH]c1=O (stereo not given),inactive
20,O=C(Oc1ccc2c(c1)CN(Cc1ccccc1)CO2)c1ccccc1,inactive
21,COc1c(C(=O)N2CCCC2)ccc2ccccc12,inactive
22,O=C(COc1ccc(F)cc1)N(CC1=CCS(=O)(=O)C1)c1ccccc1,inactive
23,O=C(NCCCNC(=O)NC1CCCCC1)NC1CCCCC1,inactive
24,O=C(N1CCOCC1)N1CCOCC1,inactive
25,COC(=O)c1cc(Cl)c(NC(=O)c2ccco2)cc1OC,inactive
26,CC1CCc2c(sc3c2C2=NS(=O)(=O)CCN2C=N3)C1 (stereo not given),29 nM (active)
27,CCC(Oc1ccccc1)C(=O)NCc1cccnc1 (stereo not given),inactive

row,Structure (SMILES),max dye-equivalent concentration
1,CCOc1ccc(NS(=O)(=O)c2ccc(OCC(=O)NCCCOC)cc2)cc1,inactive
2,CC1(C)S[C@@H]2[C@@H](NC(=O)[C@@H](N)c3ccccc3)C(=O)N2[C@H]1C(=O)O,44 nM (active)
3,O=C(CCCN1C(=O)C2C3C=CC(C3)C2C1=O)N1CCN(c2ccccc2)CC1 (stereo not given),inactive
4,COc1ccc(OCC(=O)N2CCN(C(=O)COc3ccccc3)CC2)cc1,inactive
5,CCOc1cc(-c2nc3cc(C)ccn3c2NCC2CCCO2)ccc1O (stereo not given),78 nM (active)
6,CCOc1cccc(NC(=O)C2CCCN(S(=O)(=O)c3ccc(OC)cc3)C2)c1 (stereo not given),inactive
7,O=C(Cn1cc(C(=O)c2cccs2)c2ccccc21)NCc1cccs1,25 nM (active)
8,COc1ccc(CNc2ncncc2-c2ccccc2C)c(OC)c1,inactive
9,COc1ccccc1N1CCN(C(=O)Cn2nnc(-c3cccs3)n2)CC1,inactive
10,CCOC(=O)c1cnc(SCC(=O)NCc2ccco2)nc1N,inactive
11,CC(C)C(NC(=O)OCc1ccccc1)C(=O)OCC(=O)N1C(C)CCCC1C (stereo not given),48 nM (active)
12,COC(=O)c1cc(S(=O)(=O)NC2CCN(Cc3ccccc3)CC2)cn1C,inactive
13,CC1CN(C2CCN(C(=O)COc3ccccc3)CC2)CC(C)O1 (stereo not given),inactive
14,CCOc1ccc(CNC(=O)C2CCC(=O)N2C2CCCC2)cc1OC (stereo not given),inactive
15,CCCCC(=O)Nc1cc(C)c2c(=O)oc3ccccc3c2n1,inactive
16,C[C@H](NC(=O)NCCc1ccccc1)C(=O)O,inactive
17,O=C(OC1CCOC1=O)c1ccc(-c2nc3ccccc3s2)s1 (stereo not given),1100 nM (active)
18,c1coc(-c2nc3nc4ccccc4n3nc2-c2ccco2)c1,inactive
19,CN1CCN(CC(O)COCc2ccc3c(c2)OCO3)CC1 (stereo not given),inactive
20,CCNc1nc(SCCOc2ccccc2)nc(N(C)C)n1,inactive
21,Cc1cc(NC(=O)c2cnn3cccnc23)n(-c2ccccc2)n1,inactive
22,COc1ccc(-c2cn3ccsc3n2)cc1,inactive
23,Cc1ccc(C(=O)NC2CC(C)(C)NC(C)(C)C2)c(C)c1,inactive
24,Cc1ccnc(N2CCCC(C(=O)Nc3cc(F)ccc3C)C2)n1 (stereo not given),inactive
